# Active and inactive are the calls of the source.
# Experiments:
# [1] = optical density shifts of acrAB sulA E. coli – strain DRC41, OD650, 48 h, E. coli filamentation inducer project, primary screen (AID 1152); conditions: higher = more signal, called active from +8 up or from −8 down;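 note: E. coli MC1000 strain DRC41 lacking acrAB efflux pump and sulA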
# [2] = probe aLefty1 binding on compound microarray – biochemical, small-molecule microarray, 635/667 nm fluorescence, primary screen (AID 1153); conditions: higher = more signal;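 note: score merges spot fluorescence with signal-to-noise ratio from the scanned slide images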
# [3] = plasmodial surface anion channel blockers, osmotic lysis – cell-based, P. falciparum Indochina, OD700, 1 h, primary screen (AID 1154); conditions: P. falciparum Indochina infected RBC osmotic lysis, higher = more signal, called active from +8 up or from −8 down
# [4] = plasmodial surface anion channel blockers, osmotic lysis – cell-based, P. falciparum Indochina, OD700, 2 h, primary screen (AID 1155);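 note: lysis reports solute entry through the parasite surface anion channel PSAC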; conditions: P. falciparum Indochina infected erythrocytes, higher = more signal, called active from +8 up or from −8 down
# [5] = changes in parasitized red cell lysis, either direction – P. falciparum Indochina, OD700, 3 h, PSAC antagonist project, primary screen (AID 1156); conditions: P. falciparum-infected erythrocytes, osmotic lysis, higher = more signal, called active from +8 up or from −8 down
# [6] = plasmodial surface anion channel blockers, osmotic lysis – cell-based, P. falciparum Indochina, OD700, 18 h, primary screen (AID 1157); conditions: P. falciparum Indochina infected erythrocytes, osmotic lysis OD700, 18 h; higher = more signal, called active from +8 up or from −8 down
# [7] = S6 kinase pathway phospho-S6 level changes – cell-based, A549, cytoblot, luminescence, serum-stimulated, primary screen (AID 1158); conditions: 5 h, higher = more signal;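 note: serum-stimulated A549 lung adenocarcinoma cells; signal is phosphorylated S6 detected by cytoblot immunostaining with HRP secondary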
# [8] = target: NADPH oxidase 2 (Homo sapiens) (UniProt P04839); experiment: compounds shifting NOX2 Amplex Red fluorescence – cell-based, HEK293-NOX2, PMA-stimulated, NOX inhibitor project, primary screen (AID 1159); conditions: 45 min, higher = more signal, called active from +8 up or from −8 down; note: test concentration not given here
# Chain of NADPH oxidase 2 (Homo sapiens) (P04839 whole entry, looked up): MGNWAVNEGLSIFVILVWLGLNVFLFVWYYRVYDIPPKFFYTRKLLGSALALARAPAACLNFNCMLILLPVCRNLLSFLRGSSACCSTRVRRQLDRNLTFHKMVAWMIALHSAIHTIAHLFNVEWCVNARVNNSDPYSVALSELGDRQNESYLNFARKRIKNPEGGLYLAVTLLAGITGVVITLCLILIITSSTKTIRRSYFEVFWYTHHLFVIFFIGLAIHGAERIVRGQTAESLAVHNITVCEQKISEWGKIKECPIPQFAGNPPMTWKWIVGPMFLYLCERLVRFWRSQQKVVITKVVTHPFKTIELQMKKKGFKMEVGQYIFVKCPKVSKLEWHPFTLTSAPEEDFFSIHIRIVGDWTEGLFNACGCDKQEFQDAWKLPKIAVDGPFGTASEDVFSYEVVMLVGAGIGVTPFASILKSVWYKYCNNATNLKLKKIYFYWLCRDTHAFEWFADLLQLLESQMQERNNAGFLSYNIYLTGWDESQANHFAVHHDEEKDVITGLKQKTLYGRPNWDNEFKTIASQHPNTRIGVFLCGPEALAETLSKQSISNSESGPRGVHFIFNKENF
# [9] = target: NADPH oxidase 4 (Homo sapiens) (UniProt Q9NPH5); experiment: compounds shifting NOX4 Amplex Red fluorescence – cell-based, HEK293-NOX4, tetracycline-induced, NOX inhibitor project, primary screen (AID 1160); conditions: HEK293-NOX4, Amplex Red H2O2 fluorescence, 45 min; higher = more signal, called active from +8 up or from −8 down
# Chain of NADPH oxidase 4 (Homo sapiens) (Q9NPH5 whole entry, looked up): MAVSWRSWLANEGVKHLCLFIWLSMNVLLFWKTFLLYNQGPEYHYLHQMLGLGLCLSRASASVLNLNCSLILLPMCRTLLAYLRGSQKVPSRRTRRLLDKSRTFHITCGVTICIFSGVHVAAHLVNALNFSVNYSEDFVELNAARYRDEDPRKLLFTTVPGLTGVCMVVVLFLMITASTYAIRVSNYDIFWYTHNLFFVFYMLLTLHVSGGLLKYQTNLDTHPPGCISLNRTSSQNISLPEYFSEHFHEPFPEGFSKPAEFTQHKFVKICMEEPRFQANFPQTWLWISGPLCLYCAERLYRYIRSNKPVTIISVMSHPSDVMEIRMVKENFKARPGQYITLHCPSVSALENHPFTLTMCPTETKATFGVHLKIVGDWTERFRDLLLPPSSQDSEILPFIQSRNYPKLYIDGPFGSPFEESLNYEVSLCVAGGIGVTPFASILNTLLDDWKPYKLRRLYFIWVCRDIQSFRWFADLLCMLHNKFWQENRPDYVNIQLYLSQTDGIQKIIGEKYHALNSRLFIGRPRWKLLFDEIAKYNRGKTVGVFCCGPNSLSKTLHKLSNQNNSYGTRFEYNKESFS
# [10] = target: NADPH oxidase 5 (Homo sapiens) (UniProt Q96PH1); experiment: compounds shifting NOX5 Amplex Red fluorescence – cell-based, HEK293-NOX5, NOX inhibitor project, primary screen (AID 1161); conditions: HEK293-NOX5, ionomycin, 45 min, higher = more signal
# Chain of NADPH oxidase 5 (Homo sapiens) (Q96PH1 whole entry, looked up): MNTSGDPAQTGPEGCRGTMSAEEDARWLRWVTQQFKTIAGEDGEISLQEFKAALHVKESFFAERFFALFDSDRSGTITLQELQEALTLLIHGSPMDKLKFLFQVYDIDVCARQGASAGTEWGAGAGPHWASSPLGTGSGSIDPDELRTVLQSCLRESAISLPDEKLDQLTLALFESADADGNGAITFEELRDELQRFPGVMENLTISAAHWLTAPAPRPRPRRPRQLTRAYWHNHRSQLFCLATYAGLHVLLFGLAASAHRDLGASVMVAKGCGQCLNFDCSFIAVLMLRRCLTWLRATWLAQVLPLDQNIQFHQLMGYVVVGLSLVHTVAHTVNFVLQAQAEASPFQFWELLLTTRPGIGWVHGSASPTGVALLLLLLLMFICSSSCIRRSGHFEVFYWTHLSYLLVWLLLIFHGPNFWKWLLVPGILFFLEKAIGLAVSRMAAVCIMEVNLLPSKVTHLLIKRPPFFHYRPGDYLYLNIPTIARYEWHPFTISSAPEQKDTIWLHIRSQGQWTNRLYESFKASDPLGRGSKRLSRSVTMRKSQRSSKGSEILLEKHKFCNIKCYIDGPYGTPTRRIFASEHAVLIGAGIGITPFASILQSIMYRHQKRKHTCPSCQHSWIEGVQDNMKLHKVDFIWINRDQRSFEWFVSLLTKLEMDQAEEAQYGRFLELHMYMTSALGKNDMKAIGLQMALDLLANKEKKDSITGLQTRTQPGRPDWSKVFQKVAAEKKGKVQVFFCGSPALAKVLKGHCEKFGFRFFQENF
# [11] = compound effects on lung adenocarcinoma cell viability – A549, calcein-AM fluorescence, 48 h, basal, profiling panel (AID 1162); conditions: higher = more signal; note: test concentration not given here
# [12] = compound effects on differentiated 3T3-L1 adipocyte viability – cell-based, 3T3-L1 adipocytes, calcein-AM fluorescence, 48 h, basal, profiling panel (AID 1163); conditions: 3T3-L1 adipocytes viability, higher = more signal; note: test concentration not given here
# [13] = compound effects on hepatocellular carcinoma cell viability – HepG2, calcein-AM fluorescence, 48 h, basal, profiling panel (AID 1164); conditions: higher = more signal; note: test concentration not given here
# [14] = compound effects on multiple myeloma cell viability – MM1S, calcein-AM fluorescence, 48 h, basal, profiling panel (AID 1165); conditions: higher = more signal; note: test concentration not given here
# [15] = calcein-AM signal in unstimulated myeloma cells – cell-based, calcein-AM fluorescence, 48 h, PK04 Diversity Set, profiling panel (AID 1166); conditions: RPMI8226 myeloma viability, higher = more signal;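 note: cells grown under basal conditions without added stimulus; test concentration not given here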
# [16] = JC-1 mitochondrial signal, unstimulated HepG2 cells – cell-based, JC-1 fluorescence, 24 h, 100 nL compound, profiling panel (AID 1167); conditions: HepG2 mitochondrial potential, higher = more signal; note: test concentration not given here
# [17] = JC-1 mitochondrial signal, unstimulated adipocytes – cell-based, JC-1 fluorescence, 3T3-L1 adipocytes, 24 h, 100 nL compound, profiling panel (AID 1168); conditions: JC-1 mitochondrial fluorescence, higher = more signal, called active from +8 up or from −8 down; note: test concentration not given here
# [18] = JC-1 mitochondrial signal, unstimulated myeloma cells – cell-based, JC-1 fluorescence, RPMI8226, 24 h, 100 nL compound, profiling panel (AID 1169); conditions: JC-1 mitochondrial potential fluorescence, higher = more signal; note: test concentration not given here
# [19] = JC-1 mitochondrial signal, unstimulated MM1S myeloma – cell-based, JC-1 fluorescence, 24 h, 100 nL compound, profiling panel (AID 1170); conditions: MM1S mitochondrial potential, higher = more signal; note: test concentration not given here
# [20] = resazurin metabolic signal in A549 cells – cell-based, resazurin fluorescence, 24 h, PK04 Diversity Set, profiling panel (AID 1171); conditions: A549 viability, higher = more signal, called active from +8 up or from −8 down; note: test concentration not given here
SMILES,z-score [1],composite z-score [2],z-score [3],z-score [4],z-score [5],z-score [6],z-score [7],z-score [8],z-score [9],z-score [10],z-score [11],z-score [12],z-score [13],z-score [14],z-score [15],z-score [16],z-score [17],z-score [18],z-score [19],z-score [20]
CCOC(=O)CCN1C(=O)[C@H]2[C@H]3[C@H](O)[C@H](O)CC(=NOCC(C)C)[C@H]3CC[C@H]2C1=O,0.867 (inactive),-0.0519,0.0425 (inactive),-0.153 (inactive),0.298 (inactive),0.304 (inactive),-0.0487,-0.864 (inactive),0.148 (inactive),0.444,0.0183,0.179,-0.268,0.324,-0.75,0.364,0.295 (inactive),-0.324,-1.03,-0.86 (inactive)
CC=CC1=C(CO)C(=O)[C@@H]2O[C@@H]2C1=O,0.33 (inactive),-0.202,-0.4 (inactive),-0.344 (inactive),-0.501 (inactive),-0.267 (inactive),-0.292,2.08 (inactive),-0.329 (inactive),0.846,-0.912,-1.18,-0.88,-3.5,-2.88,-1.86,-0.316 (inactive),-1,-2.1,-0.315 (inactive)
CC1O[C@H]2C3=C(C(=O)[C@@H]4O[C@@H]4[C@H]3O)[C@@H]1C1[C@@H](C)OC=C3[C@H](O)C4O[C@@H]4C(=NOCc4ccccc4)[C@]312 (stereo not given in full),-0.259 (inactive),-0.184,1.3 (inactive),0.184 (inactive),0.0322 (inactive),0.0995 (inactive),-0.871,0.32 (inactive),0.584 (inactive),0.445,-0.434,0.145,-1.65,-3.58,-3.71,-2.66,0.435 (inactive),-0.856,-2.28,-0.989 (inactive)
CCOC(=O)[C@H](CC(C)C)NC(=O)CCC1CC(OC(=O)NCc2ccc3c(c2)OCO3)CC2(CCCC(COC(=O)NCC(c3ccccc3)c3ccccc3)O2)O1 (stereo not given in full),0.0056 (inactive),-0.106,2.08 (inactive),0.316 (inactive),-0.532 (inactive),-0.071 (inactive),-0.438,-0.312 (inactive),1.03 (inactive),0.698,-0.338,-0.335,-0.312,-3.41,0.592,-0.106,0.604 (inactive),-0.828,0.0369,0.577 (inactive)
Cc1cc2c(nc1C)CCCN2CC(O)CN1CCCc2nc(C)c(C)cc21,-0.171 (inactive),0.547,-0.274 (inactive),0.185 (inactive),0.249 (inactive),-0.0697 (inactive),-0.669,0.803 (inactive),0.628 (inactive),-0.575,-0.254,-0.0412,-0.949,-0.0227,0.391,0.00162,-0.414 (inactive),-0.108,0.382,0.189 (inactive)
CCOC(=O)NN=C1C[C@@H](O)[C@@H](O)[C@@H]2[C@@H]3C(=O)N(c4cccc(Oc5ccccc5)c4)C(=O)[C@@H]3CC[C@@H]12,-0.852 (inactive),-0.0984,0.999 (inactive),0.753 (inactive),0.471 (inactive),0.233 (inactive),-0.142,0.361 (inactive),-0.0548 (inactive),-2.88,-0.382,0.279,-1.56,-0.454,-0.423,-0.0933,-0.451 (inactive),-0.0715,0.524,-0.0206 (inactive)
C=Cc1ccc([C@H]2N[C@H](C(=O)O)CC[C@@H]2C)cc1,0.374 (inactive),-0.338,-0.27 (inactive),-0.344 (inactive),-1.26 (inactive),-0.267 (inactive),-0.599,1.06 (inactive),-0.0223 (inactive),0.0584,-0.241,-0.173,0.453,-0.568,-1.15,0.547,0.0233 (inactive),0.239,0.43,-0.439 (inactive)
COC(=O)[C@H]1[C@@H](O)[C@@]2(O)c3ccccc3O[C@@]2(c2ccccc2)[C@@H]1c1ccccc1,-0.262 (inactive),-0.193,0.249 (inactive),0.454 (inactive),0.296 (inactive),0.148 (inactive),0.0192,-0.481 (inactive),0.526 (inactive),0.152,-0.895,-0.535,-2.85,-2.81,-3.1,-1.85,-0.144 (inactive),-0.231,-0.341,-0.146 (inactive)
CC(=O)OC[C@H]1OC(ON=CC[C@@H]2C=C[C@H](OC(C)=O)[C@@H](COC(C)=O)O2)[C@H](OC(C)=O)[C@@H](OC(C)=O)[C@@H]1OC(C)=O (stereo not given in full),-0.0016 (inactive),0.315,0.202 (inactive),0.0995 (inactive),0.153 (inactive),0.22 (inactive),-0.999,0.00176 (inactive),0.186 (inactive),0.0378,-0.49,-0.403,-1.12,-0.092,-0.878,0.0783,-2.76 (inactive),-0.796,0.23,0.103 (inactive)

# Source: PubChem BioAssay
